Data on 40 compounds can be found in PubChem BioAssay.

Results filed as inconclusive are left out. A number with no mark means an inactive call. Calls of active or inactive are those of the source.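 Rule for the calls: active = cell viability at or below a set limit in both duplicate runs, the limit being the all-compound median minus 4 SD (cut at about 23% in these data, passing the limit was not always enough); inconclusive = no clear call, values can overlap the other calls; inactive = the rest.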

The assay in a line: viability of HCT116 without oncogenic beta-catenin – human colon tumor cells, pilot screen (AID 823).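 Note: 0% = wells killed by 20 µM Hyamine and 100% = untreated DMSO cell wells.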 The note with it: HCT116 beta-catenin knockout viability, CellTiter-Glo, 60 h; at 10 µM; active compounds read low.
Regarding `CCC(C)NC(=O)CCCCCn1c(=O)[nH]c2cc(OC)c(OC)cc2c1=O` (stereo not given), the viability was 88%.

Take `Cc1ccc(C(C(=O)NC2CCCC2)N2CCCCC2)cc1` (stereo not given): the viability is 86.9%.

For `COc1ccccc1N1CCN(C(=O)c2ccc(Br)s2)CC1`, the viability is 87%.

Take `Cc1cc(=O)[nH]c(Cc2ccc(OC(C)C)cc2)n1`: the viability was 98.4%.

As to `Cc1ccc(-c2nnc3ccc(SC(C)C(=O)O)nn23)cc1` (stereo not given), the viability is 99.1%.

For the compound `CSc1nnc(-c2ccco2)n1-c1ccccc1`, the viability was 94.6%.

As to `COc1ccc(C2CC(c3cccc(C)c3)n3nc(N)nc3N2)cc1` (stereo not given), the viability was 105%.

Turning to `O=C(COc1ccccc1F)c1ccc(O)cc1O`, the viability is 101%.

For the compound `O=C(C1CCN(S(=O)(=O)c2cccc3cccnc23)CC1)N1CCN(C2CCCC2)CC1`, the viability was 94.3%.

Take `COc1ccc(N2C(=O)C3CCCN3C2c2ccccc2OC)cc1` (stereo not given): the viability was 103%.

Take `O=S(=O)(Nc1ccc(-c2nc3cccnc3s2)cc1)c1cccs1`: the viability is 110%.

Turning to `COc1cc(OC)c(C2CC(=O)N3CN(C)CSC3=C2C#N)cc1OC` (stereo not given), the viability is 99.3%.

For the compound `CCOCCn1c(SCc2ccc(C)cc2)nc2c1c(=O)[nH]c(=O)n2C`, the viability is 92.5%.

As to `CC1Oc2ccccc2C=C1C1/C(=C(/O)c2ccccc2)C(=O)C(=O)N1CCCN(C)C` (stereo not given), the viability is 95.6%.

For the compound `c1ccc2cc3[nH]c(CN4CCCCC4)nc3cc2c1`, the viability is 95.9%.

Turning to `CCCCCOc1ccc(NC(=O)CCCC(=O)O)cc1`, the viability is 91.1%.

As to `COc1cccc(NC(=O)CSc2nnc(-c3ccc(C)cc3)o2)c1`, the viability is 93.9%.

In the case of `COCCCN1C(=O)C(O)=C(C(=O)c2ccc(C)o2)C1c1cccc(Br)c1` (stereo not given), the viability was 106%.

On to `CCOc1ccc(OCC)c(S(=O)(=O)NCCCN2CCOCC2)c1`, for which the viability is 99.8%.

With `CC1CCc2nn(CC(=O)NCCCN3CCCC3=O)cc2C1` (stereo not given), the viability is 103%.

As for `Clc1ccc(Cc2nnc(-c3ccccc3Br)o2)cc1`, the viability is 101%.

On to `Cc1cc(C)c(C)c(OCC(=O)NCCN(C)C)c1`, for which the viability is 91%.

As to `COC(=O)CCS(=O)(=O)c1cc(Cl)ccc1Cl`, the viability is 95.4%.

As for `Cn1cccc1Cc1nnc(SCC(=O)N2CCCC2)n1CCc1ccccc1`, the viability was 103%.

As to `CC1NC(=O)NC1CCCCC(=O)O` (stereo not given), the viability is 109%.

Take `CCOC(=O)c1cc(-c2ccc(F)cc2)n(CC(=O)Nc2nccs2)c1C`: the viability is 59%.

Consider `Cn1c(SCC(=O)Nc2ccccc2F)nnc1-c1cccnc1`, for which the viability was 100%.

Take `CCn1cc(C(=O)Nc2ccc3c(c2)OCCO3)c2cc(OC)c(OC)cc2c1=O`: the viability is 101%.

As to `O=C1c2ccccc2C(=O)N1CCCc1nc(-c2ccc(Cl)cc2)no1`, the viability was 102%.

For `CN1C(=O)c2cccc(NC(=O)Cc3ccccc3)c2C1=O`, the viability was 111%.

Turning to `CCc1c(C(C)O)oc2ccc3c(C)cc(=O)oc3c12` (stereo not given), the viability was 84.3%.

Regarding `O=C(NCCc1ccccc1)c1ccncc1`, the viability was 88.8%.

`Cc1onc(-c2ccccc2Cl)c1C(=O)N(C)C1CCCCC1`: the viability was 46.5%.

Regarding `CCN(CC(=O)NCc1ccc(F)cc1)C(=O)C1CCN(C(=O)Nc2ccccc2)CC1`, the viability was 96.2%.

Regarding `CCCCCn1c(=N)n(CC(O)COc2ccccc2OC)c2ccccc21` (stereo not given), the viability was 15.6% (active).

Consider `N#CC1=C(N)Oc2c(sc3ccccc23)C1c1ccco1` (stereo not given), for which the viability is 63.3%.

Turning to `COc1ccccc1N1CCN(Cc2cc(Br)c(O)c3ncccc23)CC1`, the viability was 6.37% (active).

For the compound `CC(=O)Nc1ccc(S(=O)(=O)N2CCN(c3nc(NC4CCCC4)c4ccccc4n3)CC2)cc1`, the viability was 1.42% (active).

For `COc1cc(NC(=O)c2c(-c3ccccc3Cl)noc2C)c2ncccc2c1`, the viability is 60.2%.

Turning to `O=C(O)CCc1ccc(-c2cccs2)n1NC(=O)c1ccc(Cl)cc1`, the viability is 98%.
